HT1080 IDH1KD tx = qHTS for induction of synthetic lethality in tumor cells producing 2HG: qHTS for the HT-1080-IDH1KD cell line; HT-1080 IDH1 knockdown viability, ATP luminescence, 48 h; Potency, µM (series often up to 46.1 µM), without a hit: top-dose activity, negative = toxicity, most hits filed as cytotoxic; hit rate 2% among 360,000;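 further: potency means the concentration at half of the fitted maximal effect; 0% = DMSO wells and -100% = cell-free medium wells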
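In this qHTS, HT-1080 cells depleted of IDH1 are exposed for 48 h at 37 °C to compound titrations. Toxicity is scored from CellTiter-Glo luminescence, with DMSO as full viability and medium alone as none.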
IL1B secr inh = qHTS for Inhibitors of Inflammasome Signaling: IL-1-beta AlphaLISA Primary Screen | THP-1 LPS/ATP IL-1B secretion, AlphaLISA, 16 h; active compounds read low | activity change, % at 57.5 µM | hit rate 4.7% among 360,000; in the data active means activity change below about -50%; inconclusive means mostly about -30% to -49%
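THP-1 cells pretreated 1 hr with compounds (up to 57.5 uM final), then stimulated with LPS (250 ng/mL final) plus ATP (1.25 mM final); secreted IL-1B measured by AlphaLISA after 16 hr, decreased signal indicating inhibition.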
DT40 TDP1 CPT = qHTS for Inhibitors of human tyrosyl-DNA phosphodiesterase 1 (TDP1): qHTS in cells in presence of CPT; chicken DT40 Tdp1-/-;hTDP1 cells + 20 nM CPT, ATP luminescence, 48 h; Potency, µM (series often up to 46.2 µM), for inactives: top-dose activity change, negative = growth inhibition, most hits filed as inhibitors; AID 686979, 2013; hit rate 12% among 420,000; further: potency means the concentration at half of the fitted maximal effect; nearly all actives have a fitted effect of over 55% in size
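Chicken DT40 Tdp1-/- cells complemented with human TDP1, 400 cells/well, exposed to compounds plus 20 nM camptothecin for at least 48 h at 37 C; viability read as ATP content by CellTiter-Glo luminescence.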
HT1080-NT tox = qHTS for induction of synthetic lethality in tumor cells producing 2HG: qHTS for the HT-1080-NT fibrosarcoma cell line; HT-1080-NT fibrosarcoma viability, CellTiter-Glo ATP luminescence, 48 h; Potency, µM (series often up to 46.1 µM), without a hit: at the top dose activity, negative = less viability, hits mostly cytotoxic; hit rate 1.6% among 360,000; AID 686970, 2013;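 further: NT is the 2HG producing partner of a matched IDH1 knockdown line; potency means the concentration at half of the fitted maximal effect; 0% = DMSO-treated cells and -100% = media-only wells without cells; nearly all actives have a fitted effect of over 55% in size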
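Fibrosarcoma NT cells, 750 per well in 5% FBS RPMI, were exposed to compound for 48 hours. Viability: CellTiter-Glo luminescence.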
ELG1 repair inh = qHTS screen for small molecules that inhibit ELG1-dependent DNA repair in human embryonic kidney (HEK293T) cells expressing luciferase-tagged ELG1; HEK293T ELG1-luciferase reporter, luminescence, 16 h; DNA damage induced by 5-fluorouridine; Potency, µM (highest dose often 46.1 µM), inactives show top-dose activity change, negative = inhibition, actives largely listed as inhibitors; hit rate 2.3% among 330,000; AID 504467, 2011; further: potency means the concentration at half of the fitted maximal effect; nearly all actives have a fitted effect of over 55% in size
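In this reporter screen, reduction of luminescence relative to DMSO vehicle indicated activity. Compounds and 5-fluorouridine were added together to 2,000 cells per well, incubated for 16 hr at 37 °C, then developed with ONE-Glo.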
DT40 TDP1 no CPT = qHTS for Inhibitors of human tyrosyl-DNA phosphodiesterase 1 (TDP1): qHTS in cells in absence of CPT; hit rate 15% among 420,000; DT40 Tdp1-/- hTDP1 cells, no CPT, ATP luminescence, 48 h; AID 686978, 2013; Potency, µM (doses to about 46.2 µM), inactives show top-dose activity change, negative = growth inhibition, actives largely listed as inhibitors; further: potency means the concentration at half of the fitted maximal effect; nearly all actives have a fitted effect of over 55% in size
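Stably hTDP1-transfected Tdp1-null chicken DT40 cells were treated with library compounds minus camptothecin and grown for at least 48 hr at 37 °C, after which cellular ATP was quantified by luminescence.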
An asterisk follows results filed as active; u = inconclusive; x = no result shown; ! = not active in a repeat; [ ] = another dose, or the depositor's remark. Most compounds without a hit are left out; they make up all but 19% or so of the library. Unless noted, the call rests on the fitted dose curve; in most records, active means well fitted curve in the direction sought with a large enough effect; inconclusive means small, poorly fitted or top-dose-only effect, or another doubt; inactive means no such curve, though single readings can be large; an effect the other way counts as inactive or inconclusive. Unless noted, on the % scale 0 is the no-effect control and ±100 the full control effect.

SMILES	HT1080 IDH1KD tx	IL1B secr inh	DT40 TDP1 CPT	HT1080-NT tox	ELG1 repair inh	DT40 TDP1 no CPT
CCOC(=O)c1c(C)n(C)c2ccc(OCC(O)Cn3nc(C)cc3C)cc12 (centres undefined)	-13%	-21	u	-2%	21µM*	u
CCN(C(=O)CSc1nnc(-c2ccc3c(c2)OCO3)o1)C1CCS(=O)(=O)C1 (centres undefined)	0%	7	-22%	1%	11%	-7%
CCC(C)Nc1ccc(NC(C)CC)cc1 (centres undefined)	9.2µM*	u	4.1µM*	3.7µM*	u	-86%
Cc1cc(C)n(CCC(=O)N=Nc2c(O)[nH]c3ccc(Br)cc23)n1	-9%	32	u	1%	u	u
C[C@H]1COc2cccc(N3CCSCC3)c2S(=O)(=O)N1	6%	29	1%	12%	x	-11%
CN[C@@H]1[C@@H](O[C@H]2O[C@H](CO)[C@@H](N)[C@H](O)[C@H]2O)O[C@H]2C[C@@H](N)[C@@H](O[C@H]3[C@H](O)[C@@H](O)[C@H](N)C[C@@H]3N)O[C@@H]2[C@@H]1O	x	x	-5%[21.1 µM]	x	x	-4%[21.1 µM]
O=C(OCc1ccccc1)N1CCC2CC1c1cc(/C=C/CCCSc3ncccn3)ccc12 (centres undefined)	-5%	17	u	-12%	x	23µM*
COc1cc(CN2CCC(C(=O)NC(c3ccccc3)c3ccsc3)CC2)cc(OC)c1 (centres undefined)	u	-24	16µM*	u	x	21µM*
O=C1C2CC=CCC2C(=O)N1Nc1ccccc1 (centres undefined)	u	12	13%	21µM*	-2%	-8%
CCCCCCSc1cc(-c2nc3ccc(C)cn3c2NCCCC)ccc1OC	-6%	-72*	u	-8%	u	u
CC(C)(C)c1cc(C(=O)CCN2CCOCC2)cc(C(C)(C)C)c1O	u	-101*	4.6µM*	u	-2%	7.3µM*
CSc1ccccc1NC(=S)Nc1cccc(C(F)(F)F)c1	2%	0	-30%	8%	-4%	-28%
CCOC(=O)[C@H]1[C@H]2COc3ccc(C)cc3[C@@H]2N2C(=O)CN(Cc3ccc(Cl)cc3)C(=O)[C@@]12C	5%	23	-26%	-1%	-27%	2%
COc1ccc([C@@H]2C[C@H]3CN(Cc4ccccc4OC)C(=O)[C@]34CCCN24)cc1C	-24%	15	u	-19%	u	18µM*
CC(C)C[C@H](NC(=O)c1[nH]cnc1C(=O)N[C@H](C)c1ccccc1)C(=O)OCc1ccccc1	-20%	29	u	-17%	5%	16µM*
O=c1c2c(nc3cc(-c4ccc(F)cc4)[nH]n13)CCCC2	-6%	-10	u	-1%	u	u
CCCN1C(=O)C(O)(CC(=O)c2ccc3c(c2)OCCO3)c2ccccc21 (centres undefined)	2%	-1	u	3%	19%	u
CCOC(=O)c1c(C)[nH]c(C(=O)OCC(=O)N2c3ccccc3CC2C)c1C (centres undefined)	-23%	u	u	-23%	u	18µM*
CCCNC(=O)C1(C)CCN(C(=O)COc2ccc(C(C)(C)C)cc2)C1 (centres undefined)	9%	0	-19%	-2%	x	-27%
Cc1cc(=O)c2c(C)ccc(C)c2[nH]1	4%	-15	u	2%	-4%	9.2µM*
CCOc1ccc(C(=O)Nc2nnc(SCC(=O)NCC3CCCO3)s2)cc1OCC (centres undefined)	-5%	-15	-17%	-3%	-2%	-12%
COc1ccccc1S(=O)(=O)Cc1ccc(C(=O)NCc2ccc(Cl)cc2)o1	x	x	u	x	x	18µM*
Cn1nccc1C(=O)OCC(=O)Nc1cccc(Cl)c1	6%	-10	u	6%	0%	-14%
Cc1c(CC(=O)NCC(C)C)c(=O)oc2cc3c(cc12)CCC(C)(C)O3	-10%	u	16µM*	4%	11%	18µM*
O=S(=O)(c1ccccc1)N1CN(c2ccc(F)cc2F)c2nc3ccccc3nc21	-24%	-7	u	-14%	u	26µM*
SMILES	HT1080 IDH1KD tx	IL1B secr inh	DT40 TDP1 CPT	HT1080-NT tox	ELG1 repair inh	DT40 TDP1 no CPT
COC(=O)Nc1ccc(S(=O)(=O)N2c3ccccc3CCC2C)cc1 (centres undefined)	u	6	4.6µM*	2.8µM*	u	2.6µM*
Cc1ccc(Cl)cc1NC(=O)NCc1cccnc1	4%	36	-12%	-1%	-5%	12%
CN1CCS/C1=C\C=C1/SC(=S)N(CC(=O)O)C1=O	1%	-15	9%	16%	3%	u
OC(c1ccccc1)(c1ccccc1)c1nccc2ccccc12	14%	-55*	-28%	3%	x	u
CCn1c(CNC(=O)c2ccc(OC)cc2)nnc1SCC(=O)Nc1ccccc1	x	x	12%	x	x	-11%
Clc1ccc(/C=C/c2ccncc2)cc1Cl	x	x	10%	x	x	-18%
COC(=O)Cn1c(SCCOc2ccccc2Cl)nc2ccccc21	x	x	-4%	x	x	u
COc1cccc(CSc2nc(-c3ccccc3F)nc3c2Cc2c(CO)cnc(C)c2O3)c1	x	x	u	x	x	21µM*
O=C(Nc1ccccc1)N(CCCN1CCOCC1)Cc1cc2cc3c(cc2[nH]c1=O)OCCO3	-10%	-26	u	-12%	13%	10µM*
Cc1occc1C(=O)Nc1ccc([N+](=O)[O-])cc1Br	-2%	-20	1.3µM*	-2%	23%	29µM*
CCN(CC)c1ccc2cc(-c3nc(-c4ccc(OC)cc4)cs3)c(=O)oc2c1	10%	82	u	7%	-1%	15µM*
Cc1cccc(CN2CCC(Oc3ccc(C(=O)N4CCCCC4)cc3)CC2)c1	0%	u	u	-1%	-19%	u

Compound activity (PubChem BioAssay)
